BAZ2B block = blocks human BAZ2B. AlphaScreen BAZ2B-H3K14Ac peptide displacement. Potency, µM (doses to about 114 µM), inactives show at the highest dose activity change, negative = inhibition, most hits filed as inhibitors. actives 4.4% (n = 360,000). AID 504333; note: % is set by controls: 0 for no effect and ±100 for the full control effect; nearly all actives have a fitted effect of over 60% in size
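Protein-peptide AlphaScreen: BAZ2B 50 nM, b-H3K14Ac 50 nM, 1x PBS pH 7.4 + 0.01% Tween-20. Preincubation 30 min RT; cpd 30 min RT (top 110 uM); beads 20 min RT, light-protected.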
G9a inh = G9a (human) methyltransferase inhibition. Q96KQ7. G9a H3K9 monomethylation, AlphaScreen, 2 h. actives 8.8% (n = 350,000). Potency, µM (series often up to 102 µM), without a hit: at the top dose activity, negative = inhibition, most hits filed as inhibitors; note: % is set by controls: 0 for no effect and ±100 for the full control effect; nearly all actives have a fitted effect of over 75% in size
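G9a (20 nM) preincubated 15 min RT with compounds, then 500 nM biotinylated H3K9 peptide and 20 uM SAM added; 2 h RT reaction. Monomethyl-H3K9 product detected by AlphaScreen with anti-H3K9me1 antibody, streptavidin donor and anti-rabbit IgG acceptor beads.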
Sfp PPTase inh = Sfp phosphopantetheinyl transferase inhibition | actives 3.5% (n = 310,000) | Potency, µM, inactives show largest response in the series, negative = inhibition, most hits filed as inhibitors | Q9F4F7 | AID 1490 | Biochemical Sfp PPTase activity, qHTS;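 note: the enzyme is Sfp with the accession as filed and its product quenches rhodamine fluorescence; 0% = enzyme reaction without inhibitor and -100% = no enzyme wells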
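Buffer: 50 mM Hepes-Na pH 7.6, 10 mM MgCl2, 0.01% Nonidet P-40, 0.01% BSA. Enzyme 15 nM, pre-exposed to compound 15 min; substrates then added and fluorescence change tracked over 30 min.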
HP1b binding inh = blocks HP1-beta chromodomain binding to methylated histone tails; P83916; AlphaScreen HP1-beta / biotin-H3K9me3 peptide binding; Potency, µM (doses to about 114 µM), inactives show top-dose activity change, negative = inhibition, usual class: inhibitors; actives 0.56% (n = 390,000); note: nearly all actives have a fitted effect of over 70% in size
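Compound inhibition of the preformed complex between 50 nM HP1-beta and 50 nM biotinylated H3K9me3 peptide was read by AlphaScreen. Buffer was PBS pH 7.4 with 0.01% Tween-20. Incubations ran 30 min at room temperature, with 10 ug/mL donor/acceptor beads.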
JMJD2A Tudor inh = inhibitors of human JMJD2A Tudor domain; Potency, µM (series often up to 114 µM), without a hit: at the highest dose activity change, negative = inhibition, most hits filed as inhibitors; O75164; AID 504339; actives 4.4% (n = 390,000); AlphaScreen JMJD2A-Tudor / H3K4me3 peptide binding; note: % is set by controls: 0 for no effect and ±100 for the full control effect; nearly all actives have a fitted effect of over 50% in size
12-LOX inh = ALOX12 (human) lipoxygenase inhibition; P18054; purified 12hLO, xylenol orange hydroperoxide absorbance; Potency, µM (top dose mostly 108 µM), without a hit: at the top dose activity change, negative = inhibition, actives largely listed as inhibitors; actives 1.1% (n = 580,000); AID 1671190; note: % is set by controls: 0 for no effect and ±100 for the full control effect
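Purified human 12hLO at 150 nM in 25 mM Hepes, 0.01% Triton X-100, pH 7.0, preincubated 15 min at room temperature with compound. Reaction started with 40 uM arachidonic acid, 30 min at room temperature. Hydroperoxide measured by Fe-xylenol orange, 573/405 nm absorbance ratio.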
Starred values were filed as active, the others as inactive; u = inconclusive; x = no result shown; ! = not active in a repeat; [ ] = another dose, or the depositor's remark. Sampled rows, rich in hits. Any-hit rate of the full collection: about 8.7%. Calls come from the whole dose curve; as a rule, active = well fitted curve in the direction sought with a large enough effect; inconclusive = small, poorly fitted or top-dose-only effect, or another doubt; inactive = no such curve, though single readings can be large; an effect the other way counts as inactive or inconclusive. Potency is the fitted concentration of half-maximal effect.

SMILES	BAZ2B block	G9a inh	Sfp PPTase inh	HP1b binding inh	JMJD2A Tudor inh	12-LOX inh
O=[N+]([O-])c1ccc(N2CCN(c3ccccc3F)CC2)c(S(=O)(=O)N2CCOCC2)c1	-9%	20µM*	6%	6%	u	-18%
O=[N+]([O-])c1cc([N+](=O)[O-])c2cccnc2c1Oc1ccccc1O	28µM*	3.2µM*	45µM*	71µM*	22µM*	u
O=S1(=O)CCN(Cc2cn(C[C@H]3C[C@@H](NCc4ccc(F)cc4)[C@H](O)[C@@H]3O)nn2)CC1	x	x	x	x	x	13µM*
COc1ccc(CN2CCOc3ccc(C(=O)NCc4ccccc4F)cc3C2)c(OC)c1	x	x	x	x	x	1%
COc1cc(CN2CCCC(CO)(Cc3cccc(Cl)c3)C2)cc(OC)c1O (configuration not stated)	-25%	50µM*	21%	6%	-24%	u
Cc1ccc(NC(=O)C(=O)Nc2ccc(C)cn2)nc1	-14%	26%[59 µM]	27%	33%	7%	-13%
CN(C)C1(CNC(=O)c2ccccc2-c2ncc(-c3ccccc3)o2)CCCCC1	x	x	x	x	x	-3%
CCc1cccc(C)c1NC(=O)c1nn(-c2ccccc2)c(=O)c2ccccc12	x	x	x	x	x	34%
COc1ccc(CN=Cc2c(C(F)(F)F)[nH][nH]c2=O)cc1	10%	-11%[59 µM]	14%	-1%	79µM*	13%
CCOc1ccc(/C=N/NS(=O)(=O)c2ccc(C)cc2)cc1OC	-4%	u	-43%	37%	-9%	-19%
CCN(CC(=O)Nc1ccccc1OC)C(=O)c1ccc2[nH]c3c(c2c1)CC(C)CC3 (configuration not stated)	u	-12%[12.7 µM]	x	-24%	u	1%
O=C(CN1CCSCC1)N1CCc2[nH]c3ccc(Br)cc3c2C1	u	u	1%	x	x	x
CCOC(Cn1c(SCc2cc(C(C)=O)ccc2OC)nc2ccccc2c1=O)OCC	2%	19%	8%	29%	1%	-16%
COc1ncnc2c1NC1=C(S2)C(=NCCC(=O)O)CC(C)(C)C1	u	18µM*	14µM*	48%	-32%	3%
CSc1nnc(C)c(/C=C/NOCc2ccc(Cl)cc2)n1	u	13µM*	14%	-18%	u	u
CN(C)C(=O)c1cccc(-c2csc(N3CCC(C(N)=O)CC3)n2)c1	-5%	-26%[12.7 µM]	x	54%	-12%	u
CCCC[C@@H]1CNC(=S)N1CC1CCCCC1	-15%	21%[59 µM]	13%	19%	-24%	50µM*
Fc1cccc(-c2noc(-c3nc(-c4ccncc4)no3)n2)c1	x	x	x	x	x	27%
CCOCCCNc1nc2c(c(=O)[nH]c(=O)n2C)n1Cc1ccccc1Cl	x	x	x	x	x	20%
CSc1nc(O)c(C(c2cccc([N+](=O)[O-])c2)c2c(O)nc(SC)[nH]c2=O)c(=O)[nH]1	u	28µM*	-6%	37%	-14%	u
CN(C)c1cc(CNC(=O)Nc2nnc(C3CC3)s2)ccn1	x	x	x	x	x	-16%
O=c1cc(-c2cccc(O)c2O)oc2ccccc12	x	x	79µM*	x	x	x
NC(=O)c1c(NC(=O)CN2CCOCC2)sc2c1CCC2	x	25µM*	-15%	42%	-15%	-2%
CCOc1cccc(C(=O)N(Cc2ccc(F)cc2)Cc2ccco2)c1	19%	6%[59 µM]	x	35%	-4%	-28%
COc1cc(C(=O)/C=C/c2ccccc2F)ccc1S(C)(=O)=O	x	x	x	x	x	-5%
SMILES	BAZ2B block	G9a inh	Sfp PPTase inh	HP1b binding inh	JMJD2A Tudor inh	12-LOX inh
CCn1ccnc1C1CCN(c2nc3ccccc3s2)CC1	x	x	x	x	x	53%
CCCCNS(=O)(=O)c1ccc2nc(SCC(=O)Nc3ccccc3Cl)[nH]c2c1	-1%	-22%	12%	14%	u	u
NNc1ccc(Cc2ccc(Cl)cc2Cl)nn1	2.8µM*	-24%	6%	23%	28µM*	u
CCNC(=O)N1CCCN(S(C)(=O)=O)C(c2ccccc2)CC(=O)NCC1 (configuration not stated)	x	x	x	x	x	47%
CC(=O)c1ccc(Sc2ccccc2N)c([N+](=O)[O-])c1	u	45µM*	2%	-22%	u	154%
CC(C)Oc1ccc(C(=O)NC2CCCCC2)cc1	-6%	-22%	11%	21%	15%	17%
Cc1cc(N)c2ccccc2[n+]1CCCCCCCCCC[n+]1c(C)cc(N)c2ccccc21	x	50µM*!	4.5µM*!	x	x	u
CCC1c2ccc(C)n2CCN1C(=O)Nc1ccccc1C(=O)OC (configuration not stated)	-28%	50µM*	-5%	8%	-32%	59%
CCS(=O)c1scc(-c2ccc(Cl)cc2)c1C#N (configuration not stated)	2%	50µM*	11%	27%	-3%	163%
O=C(CSc1nnc(-c2ccccn2)n1Cc1ccco1)c1ccc(Cl)cc1	u	40µM*	-26%	13%	u	u
COc1ccccc1NC(=O)c1cc(=O)c2ccc(C)cc2o1	x	x	x	x	x	-27%
COc1ccc(-c2ccc(-c3nc4c(c(=O)[nH]c(=O)n4Cc4ccccc4)n3C)o2)c([N+](=O)[O-])c1	u	u	10µM*	2%	-17%	-15%
Cc1ccc(S(=O)(=O)Nn2c(O)c(C=C3N=c4ccccc4=N3)sc2=S)cc1	-30%	u	-1%	-18%	u	35µM*
O=C(COC(=O)/C=C/c1cccs1)Nc1nc(-c2ccccc2)cs1	5%	1.1µM*	5%	58%	-9%	-8%
CCOC(=O)c1ccc(NC(=O)c2ncoc2-c2cccc(C)c2)cc1	x	x	x	x	x	-5%
COc1ccc(N2CCN(C(=S)NC(=O)c3cccs3)CC2)c([N+](=O)[O-])c1	u	32µM*	8%	u	50µM*	u
Cc1ccc(S(=O)(=O)NCC(=O)OCc2cc(=O)oc3c(C)c(C)ccc23)cc1	x	x	x	x	x	-21%
CCOC(=O)c1c(NC(=O)CSc2nnnn2-c2ccccc2OCC)sc2c1CC(C)(C)NC2(C)C	-37%	50µM*	x	-4%	-32%	-28%
CCCn1c(SCC(=O)C(C)(C)C)nc2ccccc21	-15%	35µM*	56µM*	46%	6%	0%
CC1CCN(CC(=O)Nc2ccc(S(=O)(=O)N3CCC(C)CC3)cc2)CC1	u	x	-25%	u	0.79µM*	u
CCN(CC)C(=S)SC1=CCS(=O)(=O)C1	x	20µM*	79µM*	45%	3%[11.4 µM]	-33%
Cc1cccc(C)c1NC(=O)CN1CCN(Cc2nc3ccccc3o2)CC1	x	x	x	x	x	25%
